KDM5B inh = Primary screen for KDM5B Histone Demethylases FDH-coupled qHTS; Potency, µM (series often up to 57.7 µM), most hits filed as inhibitors; AID 1347165, 2019; KDM5B demethylase, FDH-coupled NADH fluorescence (FDH is formaldehyde dehydrogenase); Lysine-specific demethylase 5B (Homo sapiens), Q9UGL1; actives 2.6% (n = 220,000); active means well fitted inhibition curve with a large enough effect; further: 0% is about no effect; nearly all actives have a fitted effect of over 70% in size
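qHTS format, multiple compound concentrations. Buffer 50 mM HEPES pH 7.5/0.01% Tween-20; 200 nM KDM5BΔAP final; 10 min compound preincubation; substrate-mix levels 12.5 µM peptide, 25 µM α-KG, 0.25 mM NAD⁺; 30 min RT; ΔRFU.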
The depositor's hits bear a star; i = inactive. This excerpt belongs to a sample that is enriched for hits. Potency means the concentration at half of the fitted maximal effect.

SMILES | KDM5B inh
CN(C)CCNC(=O)c1nc(-c2cccc(N3CCOCC3)c2)cc2c1ccn2C | i
Cc1nc2c(cnn2C(C)C)cc1C(=O)N(C)Cc1ccccc1F | i
CCNC(=S)NCCSc1ccc(Cl)cc1 | i
CC(=O)N1C[C@@H]2CCCN3CCC[C@@H]([C@H]23)[C@H]1CCCC(=O)N1CCNC(=O)C1 | i
O=C(CCc1ncc(-c2ccc(F)cc2)o1)NCc1ccc2c(c1)OCO2 | i
Cc1ccc(-c2nc(C(=O)NCc3ccccc3C)no2)cc1 | i
CC(=O)N1CCC(N(CCCN2CCC(C)CC2)C(=O)Nc2ccccc2C(F)(F)F)CC1 | i
CC(CNC(=O)NCc1ccco1)N1CCOCC1 (configuration not stated) | i
O=C(NCC(F)(F)F)c1cc(C2CC2)nc2onc(C3CCNC3)c12 (configuration not stated) | 89.1µM*
Clc1ccccc1CNC[C@H]1Cn2cc(-c3ccccc3)nc2CO1 | i
O=C(c1cc(C2CC2)nc2onc(C3CCNCC3)c12)N1CCC(F)CC1 | i
COC(=O)c1ccc(NC(=O)Cn2c(C)cc3nc4n(c(=O)c32)CCCCC4)cc1 | i
O=C(NC1CCN(c2cc(-c3cccs3)[nH]n2)C1)c1ccccc1Br (configuration not stated) | 25.1µM*
COc1ccc(CCNC(=O)C(CCS(C)(=O)=O)N2Cc3ccccc3C2=O)c(OC)c1OC (configuration not stated) | i
CCCCn1c(=O)[nH]c(=O)c2c1nc(-c1cccc(OCC)c1OC)n2CCOC | i
O=C(Cn1ccn2nc(-c3ccc(Cl)cc3)cc2c1=O)Nc1ccc(Br)cc1F | i
CNc1ccc(-c2noc([C@@H]3CCCN3C3CCC3)n2)cn1 | i
COCCn1c(C)cnc1CCNC(=O)C1(c2ccc(OC)cc2)CC1 | i
C=CCN1CCN(c2ccc(C(F)(F)F)cn2)CC1 | i
c1ccc(CN2CCN(c3nccc(-c4ccncc4)n3)CC2)nc1 | i
COc1ccc(C2Cn3nnc(-c4noc(-c5ccc(C)c(F)c5)n4)c3CO2)cc1 (configuration not stated) | i
COCCNc1ncccc1-c1noc([C@@H]2CCCN2Cc2ccc(C(=O)O)cc2)n1 | 35.5µM*
NC(=O)c1cc(-c2ccccc2F)cc2c1OCCN2Cc1cccnc1 | 35.5µM*
CCN(CC)S(=O)(=O)c1cc(C)c(C)c([N+](=O)[O-])c1 | i
O=C(c1cccc(Br)c1)N1CCN(c2ccccn2)CC1 | i
SMILES | KDM5B inh
c1csc(-c2cc(CSc3nnc(-c4ccncc4)o3)no2)c1 | i
O=C(NCCc1noc(-c2ccccc2)n1)C1CCCC1 | i
COc1ccccc1C(=O)Nc1ccc2oc(-c3ccc(Cl)cc3)nc2c1 | i
C=CCN(C)C(=O)[C@@H]1Cc2cn(Cc3cc(C)on3)c3cccc(c23)[C@H](CC(C)C)N1 | i
CN1C(=O)N(CCc2ccccc2)C(=O)C12CCN(Cc1cn[nH]c1-c1ccc(F)cc1)CC2 | i
COc1ccc(CN2C(=O)[C@@H]3C[C@@H](CN3Cc3ccc(C(=O)O)cc3)Oc3ccccc32)cc1 | i
O=C(NCc1cccs1)c1c[nH]c2ncccc12 | i
CC(C)NC(=O)CN(C)C(=O)CCl | i
Cc1oc(-c2cccc(Cl)c2)nc1CN1CCN(C(=O)c2ccco2)CC1 | i
CN1CCCCCC(O)c2cc(C(=O)NCC3CC3)ccc21 (configuration not stated) | i
COc1cc(SC)ccc1C(=O)N[C@H]1C[C@H]2C(=O)Nc3ccc(-c4ccc5c(c4)OCO5)cc3C(=O)N2C1 | 31.6µM*
O=C(O)CSc1ccc2c(c1)OCCO2 | i
CN1C[C@@H]2CCCN3CCC[C@@H]([C@H]23)[C@H]1CCCC(=O)NCCN1CCOCC1 | i
CCCn1nc(C(=O)OCc2nnc(C)o2)c2ccccc2c1=O | i
COCC1CN(S(=O)(=O)Cc2ccccc2)CC12CCNCC2 (configuration not stated) | i
CCCn1nc(C(=O)N2CCC(C(=O)OCC)CC2)c2ccccc2c1=O | i
Cn1cnnc1-c1nn(C)c2c1CN(C(=O)CCC(=O)N1CC(=O)Nc3ccccc31)CC2 | i
Cc1ccccc1-c1cnc2[nH]cc(CC(=O)NCCN(C)C)c2c1 | 35.5µM*
CCOc1cccc2cc(S(=O)(=O)c3ccc(Cl)cc3)c(=O)oc12 | i
COc1ccc(OCCNC(=O)c2ccc3c(c2)NC(=O)CS3)cc1 | i
O=C(CNC(=O)c1nn(Cc2ccccc2)c(=O)c2ccccc12)Nc1ccc(F)c(F)c1 | i
CC1(C)[C@H](Cc2cc(COc3ccccc3)on2)C[C@@H]1NC(=O)c1cccs1 | i
O=C(O)C(c1c[nH]c2cc(OCc3ccccc3)ccc12)N1CCN(c2ccc(Cl)cc2)CC1 (configuration not stated) | i
Cc1cc(N2CCOCC2)nc(Nc2ccc(NC(=O)CCc3ccccc3)cc2)n1 | i
CCN1CCN(CCCN2CC3(CCN(c4ncccc4F)CC3)OC2=O)CC1 | 17.8µM*
SMILES | KDM5B inh
Cc1ccccc1CN1CCC(CN(Cc2cccnc2)C(=O)CN2CCOC2=O)CC1 | i
CCNS(=O)(=O)O | i
O=C(NCCC(c1ccccc1)c1ccccc1)c1cncc(Br)c1 | i
COCCNc1ncccc1-c1noc([C@@H]2CCCN2C2CCN(C)CC2)n1 | 31.6µM*
N#Cc1ccccc1Oc1ccc(OCc2ccccc2)cc1 | i
COc1cc(NC(=O)CSc2nc(Cl)nc3nc[nH]c23)cc(OC)c1OC | i
COc1ccc(CC(=O)N2CCCN(c3nc4ncccc4o3)CC2)cc1 | i
COc1ccc(-c2nc3c(c(=O)[nH]2)CCN(C(=O)Nc2ccc4c(c2)CCC4)C3)cc1 | i
COCc1noc(CC2CCOC3(CCN(C(=O)c4cc5ccccc5[nH]4)CC3)C2)n1 (configuration not stated) | i
c1cnn(CCC2CCN(c3ncncn3)CC2)c1 | i
COc1ccc(CC(=O)c2ccc(O)c(C)c2O)cc1 | i
CCCCn1c(=O)n(CC(=O)Nc2ccc3c(c2)OCCO3)c(=O)c2c1ncn2C1CCCC1 | i
COCCCn1c(C)cc(C(=O)N2CC(COC)C3(CCNCC3)C2)c1C (configuration not stated) | 31.6µM*
CCC(=O)N1Cc2ccccc2CC2(CCN(CCc3ccc(C)cc3)CC2)C1 | i
CCCC(=O)Nc1ccc(CNCc2cccnc2)cc1 | i
CN(C)c1cccc(C(=O)Oc2ccc(C#N)cc2)c1 | i
Cc1cn2nc(C(=O)NCCc3ccccc3)cc2c(N2CCCC2)n1 | i
Cc1ccc(-c2cc(C(=O)N3CCC(c4cc(CC(=O)O)[nH]n4)CC3)n[nH]2)o1 | 25.1µM*
COc1cccc(-c2ccnc(-c3nnc(C)n3Cc3ccccc3)c2)c1 | 35.5µM*
C=C(C)CSC1=C(C#N)C(c2sccc2C)CC(=O)N1 (configuration not stated) | i
O=C(NC1CCC(C(F)(F)F)CC1)C1CCCO1 (configuration not stated) | i
Oc1ccc(C2(c3ccc(Cl)cc3)CCCCC2)cc1 | i
N#Cc1nc(C2CC2)oc1N1CCN(C(=O)c2ccc[nH]c2=O)CC1 | i
C1CCC(c2nc(CCOCC3CCCC3)no2)NC1 (configuration not stated) | 28.2µM*
COc1cccc([S+](=O)([O-])N2CCC3(C2)N=C(c2cccnc2)C(=O)N3)c1 (configuration not stated) | 28.2µM*
Cc1nn(-c2ccccc2)nc1C(=O)N[C@H](C)c1onc(-c2ccc(F)cc2)c1C(=O)O | 31.6µM*
Cc1oc(C(O)c2ccccc2F)nc1C(=O)Nc1ccccc1C(N)=O (configuration not stated) | 35.5µM*
O=C(c1ccncc1)N1CCC(c2nnc3n2CCNC3)CC1 | 35.5µM*
CC(C)(C)C(=O)/C=c1/[nH]c(=O)/c(=C/c2ccccc2F)s1 | i
